The record followed here is PubChem BioAssay (Tox21).

The structures appear in SMILES notation. Records with an inconclusive call do not appear. Unmarked numbers belong to inactive results. Calls of active or inactive are those of the source. Unless noted, calls follow the shape of the dose curve; as a rule, active = well fitted cell-killing curve with a large enough effect in the repeat runs; inconclusive = weak or mixed curves, or effect the other way; inactive = flat fitted curve, though single readings scatter. Positions of bridges follow the written chain, without caps; N, C: chain ends. Residues, ends and D or L forms follow the SMILES beside them.
% is scaled to controls: 0 for no effect and ±100 for the full control effect.

Test system in one assay: not listed separately
The assay can be described thus: qHTS assay to identify small molecule that activate the aryl hydrocarbon receptor (AhR) signaling pathway - cell viability counter screen (AID 743086). Also: nearly all actives have a fitted effect of over 45% in size. Also: potency is read from the fitted curve at half-maximal effect.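 As to viability change, negative = cytotoxic: HepG2 liver cells carrying the AhR DRE luciferase reporter.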 Particulars: HepG2-AhR-luc viability, CellTiter-Fluor, 24 h; series mostly up to 70.3 µM; viability change, negative = cytotoxic: at the top concentration. Summed up: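 HepG2-AhR-luc (HG2L7.5c1) cells, 4000/well, treated 24 h at 37 C with compound; viability measured as CellTiter-Fluor fluorescence after 30 min in the same wells as the luciferase read.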
In the case of `NCCCC[C@H](NC(=O)[C@@H]1CCCN1C(=O)[C@@H]1CSSC[C@H](NC(=O)CNC(=O)CNC(=O)CN)C(=O)N[C@@H](Cc2ccc(O)cc2)C(=O)N[C@@H](Cc2ccccc2)C(=O)N[C@@H](CCC(N)=O)C(=O)N[C@@H](CC(N)=O)C(=O)N1)C(=O)NCC(N)=O` (H-GGGCYFQNCPKG-NH2; disulfide 4-9), the “viability change, negative = cytotoxic” value was 4.19%.
For `O=C(Nc1ccc(/C=C/c2ccc(NC(=O)c3cc(S(=O)(=O)O)c4cccnc4c3O)cc2S(=O)(=O)O)c(S(=O)(=O)O)c1)c1cc(S(=O)(=O)O)c2cccnc2c1O`, the “viability change, negative = cytotoxic” value was -4.57%.
Take `CC(O)[C@H]1CC[C@H]2[C@@H]3CC[C@@H]4C[C@@H](O)CC[C@]4(C)[C@H]3CC[C@]12C` (stereo partly specified): the “viability change, negative = cytotoxic” value is 9.37%.
For `CCCCCCCCCCCCCCCCSCC(COC)COP(=O)([O-])OCC[N+](C)(C)C` (stereo unspecified), the “viability change, negative = cytotoxic” value is -1.31%.
For `OCCN1CCN(CC/C=C2/c3ccccc3Sc3ccc(Cl)cc32)CC1`, the “viability change, negative = cytotoxic” value was -2.18% [at 32.5 µM].
Turning to `CN1[C@@H]2CC[C@H]1CC(OC(c1ccccc1)c1ccccc1)C2` (stereo partly specified), the “viability change, negative = cytotoxic” value is -19.2%.
Consider `CCN(CC)c1ccc(N=Nc2ccc(S(=O)(=O)N(C)C)cc2)c(S(=O)(=O)NCC[n+]2ccccc2)c1`, for which the “viability change, negative = cytotoxic” value was 20.9%.
Regarding `Cc1ccc(/C(=C\CN2CCCC2)c2cccc(/C=C/C(=O)O)n2)cc1`, the “viability change, negative = cytotoxic” value was -4.78%.
`COc1cc(NCCCC(C)N)c2ncccc2c1` (stereo unspecified): the “viability change, negative = cytotoxic” value was -19.4%.
Regarding `O=C(O)c1cc2ccccc2c(Cc2c(O)c(C(=O)O)cc3ccccc23)c1O`, the “viability change, negative = cytotoxic” value is 4.42%.
`C=C1C(=C/C=C2\CCC[C@]3(C)[C@@H]([C@H](C)/C=C/[C@H](C)C(C)C)CC[C@@H]23)C[C@@H](O)C[C@@H]1O`: the “viability change, negative = cytotoxic” value was -0.652%.
As to `C[C@]12C=CC(=O)N[C@@H]1CC[C@@H]1[C@@H]2CC[C@]2(C)[C@@H](C(=O)Nc3cc(C(F)(F)F)ccc3C(F)(F)F)CC[C@@H]12`, the “viability change, negative = cytotoxic” value is 12.5%.
As for `O=S(O)CNc1ccc(S(=O)(=O)c2ccc(NCS(=O)O)cc2)cc1`, the “viability change, negative = cytotoxic” value was -5.06%.
As to `C#C[C@]1(OC(C)=O)CC[C@H]2[C@@H]3CCC4=CC(=O)CC[C@@H]4[C@H]3CC[C@@]21C`, the “viability change, negative = cytotoxic” value is -16.2%.
For the molecule `CCNC(=O)[C@@H]1CCCN1C(=O)[C@H](CCCN=C(N)N)NC(=O)[C@H](CC(C)C)NC(=O)[C@@H](Cc1c[nH]c2ccccc12)NC(=O)[C@H](Cc1ccc(O)cc1)NC(=O)[C@H](CO)NC(=O)[C@H](Cc1c[nH]c2ccccc12)NC(=O)[C@H](Cc1cnc[nH]1)NC(=O)[C@@H]1CCC(=O)N1`, the Potency was 7.5 µM (active).
Take `CCCC1([C@H](O)C/C=C/[C@H]2[C@H](O)CC(=O)[C@@H]2CCCCCCC(=O)OC)CCC1`: the “viability change, negative = cytotoxic” value was -2.22%.
Consider `Cc1c(N)nc(C(CC(N)=O)NCC(N)C(N)=O)nc1C(=O)NC(C(=O)NC(C)C(O)C(C)C(=O)NC(C(=O)NCCc1nc(-c2nc(C(=O)NCCCN[C@@H](C)c3ccccc3)cs2)cs1)C(C)O)C(O[C@@H]1O[C@@H](CO)[C@@H](O)[C@H](O)[C@@H]1O[C@H]1O[C@H](CO)[C@@H](O)[C@H](OC(N)=O)[C@@H]1O)c1cnc[nH]1` (stereo partly specified), for which the “viability change, negative = cytotoxic” value was 17.7%.
For `C[C@]12CCC(=O)C[C@@H]1CC[C@@H]1[C@@H]2CC[C@]2(C)C=CC[C@@H]12`, the “viability change, negative = cytotoxic” value is -2.61%.
With `CC(=O)OC[C@H]1O[C@@H](O[C@H]2[C@H](O)[C@@H](OC(=O)c3ccccc3C(=O)O)[C@H](O)O[C@@H]2COC(C)=O)[C@H](O)[C@@H](OC(=O)c2ccccc2C(=O)O)[C@@H]1O`, the “viability change, negative = cytotoxic” value is -2.67%.
`CN1[C@@H]2CCC[C@H]1CC(NC(=O)c1nn(C)c3ccccc13)C2` (stereo partly specified): the “viability change, negative = cytotoxic” value was 6.8%.
Regarding `COC(=O)C1=C(C)NC(C)=C(C(=O)O[C@H]2CCN(Cc3ccccc3)C2)[C@H]1c1cccc([N+](=O)[O-])c1`, the Potency was 29.8 µM (active).

In another assay the target is Peroxisome proliferator-activated receptor gamma (Homo sapiens) (UniProt P37231). Kind of assay: qHTS assay to identify small molecule agonists of the peroxisome proliferator-activated receptor gamma (PPARg) signaling pathway (AID 743094; active = well fitted activation curve with a large enough effect in the signal ratio in the repeat runs, not every such curve was filed as active; the % refers to the signal ratio). Particulars: HEK293H PPARg-UAS-bla, beta-lactamase FRET ratio, 17 h; series mostly up to 57 µM; activation: at the top concentration. Summed up: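 Stably transfected HEK293H cells (GeneBLAzer PPARg UAS-bla) were incubated with test substances for 17 h at 37C after a 5 h pre-incubation; beta-lactamase activity was then detected by FRET substrate fluorescence.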
Sequence of Peroxisome proliferator-activated receptor gamma (Homo sapiens) (P37231 whole entry, looked up): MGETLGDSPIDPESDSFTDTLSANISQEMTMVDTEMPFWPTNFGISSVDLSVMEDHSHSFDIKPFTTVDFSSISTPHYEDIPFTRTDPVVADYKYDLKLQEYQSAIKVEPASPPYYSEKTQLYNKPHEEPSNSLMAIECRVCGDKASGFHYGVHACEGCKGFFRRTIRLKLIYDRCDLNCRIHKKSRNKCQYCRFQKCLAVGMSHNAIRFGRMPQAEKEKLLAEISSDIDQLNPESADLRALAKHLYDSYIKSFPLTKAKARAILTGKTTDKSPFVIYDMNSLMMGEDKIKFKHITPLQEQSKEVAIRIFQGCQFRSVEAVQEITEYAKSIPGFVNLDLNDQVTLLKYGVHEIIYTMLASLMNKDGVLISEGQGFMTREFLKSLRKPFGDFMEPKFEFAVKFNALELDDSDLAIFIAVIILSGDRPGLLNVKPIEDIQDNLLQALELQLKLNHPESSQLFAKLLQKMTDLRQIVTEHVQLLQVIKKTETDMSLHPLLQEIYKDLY
On the technique in general: In qHTS, concentration-response curves come from the screen itself.
For `NCCCC[C@H](NC(=O)[C@@H]1CCCN1C(=O)[C@@H]1CSSC[C@H](NC(=O)CNC(=O)CNC(=O)CN)C(=O)N[C@@H](Cc2ccc(O)cc2)C(=O)N[C@@H](Cc2ccccc2)C(=O)N[C@@H](CCC(N)=O)C(=O)N[C@@H](CC(N)=O)C(=O)N1)C(=O)NCC(N)=O` (H-GGGCYFQNCPKG-NH2; disulfide 4-9), the “activation” value was -0.389%.
With `O=C(Nc1ccc(/C=C/c2ccc(NC(=O)c3cc(S(=O)(=O)O)c4cccnc4c3O)cc2S(=O)(=O)O)c(S(=O)(=O)O)c1)c1cc(S(=O)(=O)O)c2cccnc2c1O`, the “activation” value is 2.01%.
As to `CC(O)[C@H]1CC[C@H]2[C@@H]3CC[C@@H]4C[C@@H](O)CC[C@]4(C)[C@H]3CC[C@]12C` (stereo partly specified), the “activation” value was 0.138%.
On to `CC(C)(C)NC[C@H](O)COc1ccccc1C1CCCC1`, for which the “activation” value was -9.09% [at 26.2 µM].
With `CCCCCCCCCCCCCCCCSCC(COC)COP(=O)([O-])OCC[N+](C)(C)C` (stereo unspecified), the “activation” value is -1.08%.
On to `OCCN1CCN(CC/C=C2/c3ccccc3Sc3ccc(Cl)cc32)CC1`, for which the “activation” value was -1.93% [at 26.2 µM].
Turning to `CN(C)CC/C=C1/c2ccccc2CSc2ccccc21`, the “activation” value was -7.6% [at 26.2 µM].
In the case of `CN1CCN(CCCN2c3ccccc3Sc3ccccc32)CC1`, the “activation” value was -9.54%.
Take `CN1[C@@H]2CC[C@H]1CC(OC(c1ccccc1)c1ccccc1)C2` (stereo partly specified): the Potency result is “inactive”.
Regarding `CCN(CC)c1ccc(N=Nc2ccc(S(=O)(=O)N(C)C)cc2)c(S(=O)(=O)NCC[n+]2ccccc2)c1`, the “activation” value is 4.36%.
Same read-out and setting: with `COc1cc(NCCCC(C)N)c2ncccc2c1` (stereo unspecified) the figure was -1.93%; with `O=C(O)c1cc2ccccc2c(Cc2c(O)c(C(=O)O)cc3ccccc23)c1O`, -8.6%; with `C=C1/C(=C\C=C2/CCC[C@]3(C)[C@@H]([C@H](C)OCCC(C)(C)O)CC[C@@H]23)C[C@@H](O)C[C@@H]1O`, -10.7%.
Regarding `C[C@]12C=CC(=O)N[C@@H]1CC[C@@H]1[C@@H]2CC[C@]2(C)[C@@H](C(=O)Nc3cc(C(F)(F)F)ccc3C(F)(F)F)CC[C@@H]12`, the “activation” value is 1.1%.
Turning to `O=S(O)CNc1ccc(S(=O)(=O)c2ccc(NCS(=O)O)cc2)cc1`, the “activation” value is 0.371%.
The same measure, in the same setting: under `C#C[C@]1(OC(C)=O)CC[C@H]2[C@@H]3CCC4=CC(=O)CC[C@@H]4[C@H]3CC[C@@]21C` stands -6.09%; under `COc1cc([C@@H]2c3cc4c(cc3C(O[C@@H]3O[C@@H]5CO[C@@H](C)O[C@H]5[C@H](O)[C@H]3O)C3COC(=O)[C@@H]32)OCO4)cc(OC)c1OP(=O)(O)O` (stereo partly specified), -7.13%; under `COc1ccc(C(=O)Nc2ccccc2CCC2CCCCN2C)cc1` (stereo unspecified), -6.05%.
In the case of `COc1cc2[nH]c(C)c(CCN3CCN(c4ccccc4)CC3)c2cc1OC`, the “activation” value was -4.33%.
Regarding `CN1CC(O)c2cc(N=NC(N)=O)c(O)cc21` (stereo unspecified), the “activation” value is 0.0745%.
`CC(CN(C)C)CN1c2ccccc2S(=O)(=O)c2ccccc21` (stereo unspecified): the “activation” value is -8.86%.
For `C[C@H]1C[C@H]2[C@@H]3CCC4=CC(=O)C=C[C@]4(C)[C@@]3(F)[C@@H](O)C[C@]2(C)[C@@]1(O)C(=O)CCl`, the “activation” value is -12.9%.
As to `C[C@]12CCC(=O)C[C@@H]1CC[C@@H]1[C@@H]2CC[C@]2(C)C=CC[C@@H]12`, the “activation” value is 1.42%.
Consider `CC(=O)OC[C@H]1O[C@@H](O[C@H]2[C@H](O)[C@@H](OC(=O)c3ccccc3C(=O)O)[C@H](O)O[C@@H]2COC(C)=O)[C@H](O)[C@@H](OC(=O)c2ccccc2C(=O)O)[C@@H]1O`, for which the “activation” value is -6.14%.
Consider `CN1[C@@H]2CCC[C@H]1CC(NC(=O)c1nn(C)c3ccccc13)C2` (stereo partly specified), for which the “activation” value was -1.04%.
